# Measurements as given in PubChem BioAssay (NCATS).
# Results filed as inconclusive are left out. Entries that show only a call come without a potency. Active and inactive are the calls of the source. Calls follow the shape of the dose curve; as a rule, active = well fitted curve in the direction sought with a large enough effect; inconclusive = small, poorly fitted or top-dose-only effect, or another doubt; inactive = no such curve, though single readings can be large; an effect the other way counts as inactive or inconclusive.
# Tested on: not listed separately
# Assay: Primary qHTS for inhibitors of La Crosse Virus (LACV) - induced cell death in SH-SY5Y cells (AID 1508616);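 also: higher means more rescue of cells from virus-induced death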
# Details: SH-SY5Y LACV cytopathicity rescue, ATP luminescence, 6 d; series mostly up to 4.29 µM
# In short: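 Rescue of virus-induced death was read as ATPLite luminescence after 6 days at 37C, scaled between DMSO wells with LACV and without virus. Cells were SH-SY5Y, 6000/well, infected at 0.01 MOI after compound addition.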
# Also: top concentration of the series differs between compounds.
row,Structure (SMILES),outcome
1,FC1(F)C(F)(F)C(F)(F)C2(F)C(F)(F)C(F)(F)C(F)(F)C(F)(F)C2(F)C1(F)F (stereo not given),inactive
2,COc1cc(N)c(Cl)cc1C(=O)NC1CCN(Cc2ccccc2)CC1,inactive
3,C[N+]1(C)CCC(=C(c2ccccc2)c2ccccc2)CC1,inactive
4,OCc1ccccn1,inactive
5,CN1CCN(c2cc3c(cc2F)c(=O)c(C(=O)O)cn3-c2ccc(F)cc2)CC1,inactive
6,O=C(Nc1cccc(C2=NCCN2)c1)Nc1cccc(C2=NCCN2)c1,inactive
7,NC(=S)N/N=C/c1cccnc1,inactive
8,CO[C@]12C[C@@H](COC(=O)c3cncc(Br)c3)CN(C)[C@@H]1Cc1cn(C)c3cccc2c13,inactive
9,COc1cc(C)nc(-n2nc(C)cc2OC)n1,inactive
10,N#CCC(=O)NN,inactive
11,CCCN(CCC)S(=O)(=O)c1ccc(C(=O)O)cc1,inactive
12,CCOc1cc(OCC)c(C(=O)CCC(=O)O)cc1OCC,inactive
13,O=[N+]([O-])c1ccc(/C=N\O)o1,inactive
14,O=C(CCN1CCN2CCCC2C1)N1c2ccccc2Sc2ccc(Cl)cc21 (stereo not given),inactive
15,CC(C(=O)O)c1cccc(Oc2ccccc2)c1 (stereo not given),inactive
16,CCCCCCCCCCCCCC(=O)OC(C)C,inactive
17,COc1ccc(-c2cc(C(F)F)nn2-c2ccc(S(N)(=O)=O)cc2)cc1F,inactive
18,NS(=O)(=O)c1cc(C(=O)O)cc(N2CCCC2)c1Oc1ccccc1,inactive

row,Structure (SMILES),outcome
1,O=C(O)c1ccc(S(=O)(=O)N(Cl)Cl)cc1,inactive
2,CC(C)n1c(/C=C/[C@@H](O)C[C@@H](O)CC(=O)O)c(-c2ccc(F)cc2)c2ccccc21,inactive
3,Cc1cccc(C)c1NC(=O)CN1CCCC1,inactive
4,CCCCCCCC/C=C\CCCCCCCCN,inactive
5,CCCCN1C[C@H](O)[C@@H](O)[C@H](O)[C@H]1CO,inactive
6,COP(=O)(OC)OC(c1ccc(Cl)cc1)P(=O)(OC)OC (stereo not given),inactive
7,CCN(CC)CCOC(=O)C(Cc1cccc2ccccc12)CC1CCCO1 (stereo not given),inactive
8,O=C(O)P(=O)(O)O,inactive
9,CC(=C(CCOC(=O)C(C)C)SSC(CCOC(=O)C(C)C)=C(C)N(C=O)Cc1cnc(C)nc1N)N(C=O)Cc1cnc(C)nc1N,inactive
10,CN1CCc2cccc3c2[C@H]1Cc1ccc(O)c(O)c1-3,inactive
11,NCc1ccccc1Sc1ccccc1CO,inactive
12,C[C@H]1[C@H]2CC[C@H]3[C@@H]4CC=C5C[C@@H](N(C)C)CC[C@]5(C)[C@H]4CC[C@]23CN1C,inactive
13,CCN1CCCC(OC(=O)C(c2ccccc2)c2ccccc2)C1 (stereo not given),inactive
14,CCCc1ncc(C[n+]2ccccc2C)c(N)n1,inactive
15,CN(C)CCC[C@@]1(c2ccc(F)cc2)OCc2cc(C#N)ccc21,inactive
16,COc1cc(C(=O)NCc2ccc(OCCN(C)C)cc2)cc(OC)c1OC,inactive
17,CCOc1ccccc1OCCN[C@H](C)Cc1ccc(OC)c(S(N)(=O)=O)c1,inactive
18,Nc1ccc(C(=O)NCC(=O)O)cc1,inactive

# Biological target: Calcium and integrin-binding protein 1 (Homo sapiens) (UniProt Q99828)
# Assay: Primary qHTS for Identification of Calcium Integrin Binding Protein 1 (CIB1) Competitor (AID 1508620);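 also: GST tagged CIB1 binding a fluorescein labelled alphaIIb integrin peptide tracer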
# Details: CIB1-GST / FITC-alphaIIb peptide fluorescence polarization; series mostly up to 114 µM
# In short: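 CIB1-GST (1 uM final) and compound incubated 15 min at room temperature before adding FITC-alphaIIb peptide tracer (100 nM final). Competition for binding read by fluorescence polarization (ex 480, em 540) after another 15 min at room temperature.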
# Sequence of Calcium and integrin-binding protein 1 (Homo sapiens) (Q99828 whole entry, looked up): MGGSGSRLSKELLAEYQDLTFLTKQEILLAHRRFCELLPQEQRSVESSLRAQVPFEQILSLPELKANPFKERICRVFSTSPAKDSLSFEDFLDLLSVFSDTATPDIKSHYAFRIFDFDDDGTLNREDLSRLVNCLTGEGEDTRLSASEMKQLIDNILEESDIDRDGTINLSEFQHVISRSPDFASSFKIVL
row,Structure (SMILES),Potency
1,FC1(F)C(F)(F)C(F)(F)C2(F)C(F)(F)C(F)(F)C(F)(F)C(F)(F)C2(F)C1(F)F (stereo not given),inactive
2,COc1cc(N)c(Cl)cc1C(=O)NC1CCN(Cc2ccccc2)CC1,inactive
3,C[N+]1(C)CCC(=C(c2ccccc2)c2ccccc2)CC1,inactive
4,OCc1ccccn1,inactive
5,CN1CCN(c2cc3c(cc2F)c(=O)c(C(=O)O)cn3-c2ccc(F)cc2)CC1,inactive
6,O=C(Nc1cccc(C2=NCCN2)c1)Nc1cccc(C2=NCCN2)c1,inactive
7,NC(=S)N/N=C/c1cccnc1,inactive
8,CO[C@]12C[C@@H](COC(=O)c3cncc(Br)c3)CN(C)[C@@H]1Cc1cn(C)c3cccc2c13,inactive
9,COc1cc(C)nc(-n2nc(C)cc2OC)n1,inactive
10,N#CCC(=O)NN,inactive
11,CCCN(CCC)S(=O)(=O)c1ccc(C(=O)O)cc1,inactive
12,CCOc1cc(OCC)c(C(=O)CCC(=O)O)cc1OCC,inactive
13,O=[N+]([O-])c1ccc(/C=N\O)o1,inactive
14,O=C(CCN1CCN2CCCC2C1)N1c2ccccc2Sc2ccc(Cl)cc21 (stereo not given),inactive
15,CC(C(=O)O)c1cccc(Oc2ccccc2)c1 (stereo not given),inactive
16,CCCCCCCCCCCCCC(=O)OC(C)C,inactive
17,COc1ccc(-c2cc(C(F)F)nn2-c2ccc(S(N)(=O)=O)cc2)cc1F,inactive

row,Structure (SMILES),Potency
1,NS(=O)(=O)c1cc(C(=O)O)cc(N2CCCC2)c1Oc1ccccc1,inactive
2,O=C(O)c1ccc(S(=O)(=O)N(Cl)Cl)cc1,inactive
3,CC(C)n1c(/C=C/[C@@H](O)C[C@@H](O)CC(=O)O)c(-c2ccc(F)cc2)c2ccccc21,inactive
4,Cc1cccc(C)c1NC(=O)CN1CCCC1,inactive
5,CCCCCCCC/C=C\CCCCCCCCN,inactive
6,CCCCN1C[C@H](O)[C@@H](O)[C@H](O)[C@H]1CO,inactive
7,COP(=O)(OC)OC(c1ccc(Cl)cc1)P(=O)(OC)OC (stereo not given),inactive
8,CCN(CC)CCOC(=O)C(Cc1cccc2ccccc12)CC1CCCO1 (stereo not given),inactive
9,O=C(O)P(=O)(O)O,inactive
10,CC(=C(CCOC(=O)C(C)C)SSC(CCOC(=O)C(C)C)=C(C)N(C=O)Cc1cnc(C)nc1N)N(C=O)Cc1cnc(C)nc1N,inactive
11,NCc1ccccc1Sc1ccccc1CO,inactive
12,CCN1CCCC(OC(=O)C(c2ccccc2)c2ccccc2)C1 (stereo not given),inactive
13,CCCc1ncc(C[n+]2ccccc2C)c(N)n1,inactive
14,CN(C)CCC[C@@]1(c2ccc(F)cc2)OCc2cc(C#N)ccc21,inactive
15,COc1cc(C(=O)NCc2ccc(OCCN(C)C)cc2)cc(OC)c1OC,inactive
16,CCOc1ccccc1OCCN[C@H](C)Cc1ccc(OC)c(S(N)(=O)=O)c1,inactive
17,Nc1ccc(C(=O)NCC(=O)O)cc1,inactive
